Counter-ions that a name gives are not always drawn. ± gives the standard deviation of the averaged measurements. The campaign covered roughly 1,000 compounds. About 15 (2%) showed an effect of 50% or more. Shown is part of a subset that was picked to be rich in strong results.
system: HFF; experiment: uninfected host cell viability relative to vehicle control; higher = less host cell toxicity; conditions: 5 µM; 72 h; oxygen 21 %

| SMILES | uninfected host cell viability |
| --- | --- |
| COC(=O)/C=C/c1cccc(N(Cc2ccc(-c3ccc(N(C)C)cc3)cc2)C(=O)C2CCCCC2)c1 [Fexaramine] | 96 ± 2.3% |
| COC(=O)C1=C(C)NC(C)=C(C(=O)NCCCN2CCC(c3ccccc3)(c3ccccc3)CC2)C1c1ccc([N+](=O)[O-])cc1 (centres undefined) | 81.9 ± 1.8% |
| CCC(=O)OCN1C(=O)C=CC1=O | 90.82 ± 0.35% |
| Nc1ncnc2n[nH]c(Nc3ccc(F)cc3)c12 | 80.93 ± 0.35% |
| Nc1[nH]nc2nnc(-c3c(-c4ccccc4)nn4ccccc34)cc12 | 94.685 ± 0.091% |
| Cc1cc(Cn2cnc3c2CC(C(=O)O)N(C(=O)C(c2ccccc2)c2ccccc2)C3)ccc1N(C)C (centres undefined) | 82.1 ± 3.1% |
| CN(CC[C@@H](Oc1ccc(-c2ccccc2)cc1)c1ccc(F)cc1)CC(=O)O [ALX 5407 hydrochloride] | 89.7 ± 7.4% |
| CC1Nc2ccc(Cl)cc2S(=O)(=O)N1 (centres undefined) | 95.27 ± 0.86% |
| Cn1cc(C2=C(c3ccc(Cl)cc3Cl)C(=O)NC2=O)c2ccccc21 | 72.6 ± 4.2% |
| COc1ccc(-n2[nH]c3c4c(ncc3c2=O)CCCCC4)cc1 | 92.03 ± 0.15% |
| O=c1[nH]nc(Sc2ncc([N+](=O)[O-])s2)n1-c1ccc2c(c1)OCCO2 | 99.61 ± 0.28% |
| N[C@@H](C(=O)O)c1ccc(C(=O)O)c(C(=O)O)c1 | 89 ± 7.8% |
| CCCCCCCCCCCCCCCC(=O)C(F)(F)F | 91.66 ± 0.55% |
| CC(C)n1nnc2cc(C(=O)O)ccc21 | 100 ± 2.3% |
| Clc1ccccc1CNCC1CCC(CNCc2ccccc2Cl)CC1 (centres undefined) | 83.3 ± 1.1% |
| CN(Cc1ccccc1)C(=O)[C@H](Cc1ccc2ccccc2c1)NC(=O)[C@@H]1CCCN1C(=O)Nc1ccccc1[N+](=O)[O-] | 87.6 ± 1.8% |
| COCCOC(=O)C1=C(C)NC(C)=C(C(=O)OC/C=C/c2ccccc2)C1c1cccc([N+](=O)[O-])c1 (stereo not drawn) [Cilnidipine] | 85.8 ± 2.8% |
| O=C(O)C=C1CCCc2ccccc2C1O (centres undefined) | 83.32 ± 0.084% |
| O/N=C/c1ccc(-c2ccc(O)c(F)c2)c(Cl)c1O | 91.86 ± 0.49% |
| Cc1cc(C)cc(C(=O)N(C)[C@H](Cc2ccc(-c3ccccc3)cc2)C(=O)N[C@@H](Cc2c[nH]c3ccccc23)C(=O)O)c1 | 83.95 ± 0.62% |
| OC1CCC(Nc2nc(-c3ccccc3)nc3[nH]ccc23)CC1 (centres undefined) | 85.37 ± 0.31% |
| OC[C@H]1NC[C@@H](O)[C@@H](O)[C@@H]1O [1-Deoxymannojirimycin hydrochloride] | 86.61 ± 0.073% |

| SMILES | uninfected host cell viability |
| --- | --- |
| C[C@@H](CN1CCC(n2c(=O)[nH]c3cc(Cl)ccc32)CC1)NC(=O)c1ccc2ccccc2c1 | 94.4 ± 5.7% |
| CC1c2ccccc2CN1CC1=NCCN1 (centres undefined) | 89 ± 2.3% |
| COc1ccc([C@@H]2CNC(=O)C2)cc1OC1CCCC1 [(R)-(-)-Rolipram] | 82.9 ± 1% |
| COc1ccc(C(=O)Nc2sc3c(c2C(N)=O)CCCC3)cc1OC | 80.1 ± 2.9% |
| O=[N+]([O-])c1cc(Cl)ccc1S(=O)(=O)N1CCN(Cc2ccccc2)CC1 | 98.8 ± 3.2% |
| CCOC(=O)c1c(C)[nH]c2ccc3c(c12)CN1CCc2cc(OC)ccc2C1O3 (centres undefined) | 96.1 ± 2.8% |
| c1ccc2oc(C3=NCCN3)cc2c1 [2-BFI hydrochloride] | 84.5 ± 0.93% |
| O=C(O)COc1cccc(-c2ocnc2-c2nc(-c3ccccc3)c(-c3ccccc3)o2)c1 | 105 ± 3.5% |
| Nc1nc2c(cnn2CCc2ccccc2)c2nc(-c3ccco3)nn12 | 96.8 ± 2.3% |
| Cc1oncc1C(=O)Nc1ccc(C(F)(F)F)cc1 [Leflunomide] | 93.41 ± 0.27% |
| O=S(=O)(c1cccc2cnccc12)N1CCCNCC1 [Fasudil hydrochloride] | 90.57 ± 0.53% |
| O=C(/C=C/c1ccc(O)c(O)c1)O[C@H](Cc1ccc(O)c(O)c1)C(=O)O [Rosmarinic acid] | 80.3 ± 1% |
| CC1=C(C(=O)OCCN(Cc2ccccc2)c2ccccc2)C(c2cccc([N+](=O)[O-])c2)C(P2(=O)OCC(C)(C)CO2)=C(C)N1 (centres undefined) [Efonidipine hydrochloride monoethanolate] | 98.4 ± 7.4% |
| O=c1cc(N2CCNCC2)oc2c(-c3ccccc3)cccc12 | 87.4 ± 1.8% |
| COC(=O)C1=C(C)NC(C)=C([N+](=O)[O-])[C@H]1c1ccccc1C(F)(F)F | 68.2 ± 1.7% |
| Cc1ccc(NC2=CC(=O)c3sc(C)nc3C2=O)cc1 [Ryuvidine] | 16.8 ± 0.66% |
| O=c1oc(-c2ccc(C(F)(F)F)cc2)nn1Cc1cc(Cl)ccc1O | 95.1 ± 1% |
| CC(O)(C(=O)Nc1ccc(S(=O)(=O)c2ccccc2)cc1)C(F)(F)F (centres undefined) | 99.7 ± 2.5% |
| Cc1ccc(/C=C2\CNC/C(=C\c3ccc(C)cc3)C2=O)cc1 | 34.4 ± 5.5% |
| CCCCCCNC(=O)Nc1ccc(S(=O)(=O)Nc2ccc(CCNC[C@H](O)COc3ccc(O)cc3)cc2)cc1 | 83.4 ± 2.5% |
| CCCCCCCCc1ccc(-c2ccc(C(=O)O)cc2)cc1 | 85.5 ± 5% |
| Cc1ccccc1N1CCN(S(=O)(=O)C[C@]23CC[C@H](C[C@@H]2NC(=O)[C@@H](N)CCS(C)(=O)=O)C3(C)C)CC1 [L-368,899 hydrochloride] | 87.07 ± 0.83% |

Reference: the supplement of paper PMC4894684
